Screens: PubChem BioAssay, National Center for Advancing Translational Sciences (NCATS)
The sample as a whole holds a higher share of hits than the screen did.
Pf Dd2 inh = qHTS Primary assay for Inhibitors of Plasmodium falciparum Dd2 growth in vitro; AID 1347417, 2020; Potency, µM (doses to about 28.9 µM), for the others: at the highest dose activity, negative = inhibition, actives largely listed as inhibitors; 4.3% of 120,000 active; P. falciparum Dd2 growth, SYBR Green, 72 h; active means well fitted inhibition curve with a large enough effect;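 further: plate controls were DMSO vehicle for no effect and reference drug for full effect; nearly all actives have a fitted effect of over 65% in size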
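Readout: SYBR Green fluorescence, 485 nm excitation, 535 nm emission, after ~16 h lysis at 37C. Before that, Dd2-infected red cells (2.5% hematocrit) grew 72 h with compound, 29 uM top final concentration.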
* marks the source's active call; other numbers are inactive results; i = inactive; ! = not active in a repeat; [ ] = remark or other dose. Potency means the concentration at half of the fitted maximal effect.

SMILES | Pf Dd2 inh
CCOC(=O)COc1ccc(/C=C(\C#N)c2nc3ccc(C)cc3[nH]2)cc1OC | i
CC[C@@H]1[C@@H](NC(=O)C2(c3ccc(S(C)(=O)=O)cc3)CCC2)[C@@H]2CCO[C@H]12 | 8.91µM*
CC(C)C[C@@H]1N[C@H](C(=O)NC2CCC2)Cc2cn(Cc3ccccn3)c3cccc1c23 | 11.2µM*
OC1(c2csc(CN3CCOCC3)n2)CCN(Cc2ccc(C(F)(F)F)cc2)CC1 | 6.9%
COCCNC(=O)[C@@H](C)C1CC[C@@]2(C)CC[C@H](NC(=O)c3ccc(C#N)cc3)[C@@H](C)[C@@H]2[C@H]1O (some centres not stated) | -1.5%
O=C(NCc1ccccc1)c1ccccc1OC1CN(Cc2ccc(F)c(F)c2)C1 | -2.5%
CNC(=O)C1(N2CCC[C@H]2C(=O)NC(C)(C)C)COC1 | -12.1%[44.1 µM]
CCCCOc1ccc(-c2nonc2NC(=O)c2ccco2)cc1 | 42.4%
O=C1CC(c2ccccc2)N(C(=O)CNC(=O)c2cccnc2)CCCCCCN1 (configuration not stated) | 24.3%
CCc1cccc(NC(=O)CN2C=C(C(=O)OC)C(C)=NS2(=O)=O)c1 | 62.3%
Cc1nc(-c2c3n(c(=O)n(Cc4ccc(C#N)cc4)c2=O)CCCCC3)no1 | 7.5%
CCN(CC)CCOC(=O)c1ccc(NC(=O)c2cc3c(=O)n(CC)c4ccccc4c3s2)cc1 | 0.794µM*
CC1=C(C(=O)Nc2ccc(C)cc2C)C(c2ccc([N+](=O)[O-])cc2)n2ncc(C(=O)Nc3ccc(F)cc3)c2N1 (configuration not stated) | 1µM*
CCCCCN(CCC(=O)NCc1ccc2c(c1)OCO2)C(=O)c1cc(C)oc1C | i
CN(C)c1cccc(-c2nccc3c(=O)cc(N4CCOCC4)oc23)c1 | -28.7%[44.1 µM]
Cn1cc(-c2cc3c(ccn3Cc3ccncc3)c(N3CCOCC3)n2)cn1 | 38.6%[44.1 µM]
COc1ccc(S(=O)(=O)N2CCCC(Cn3c(C)nc4cccnc43)C2)cc1 (configuration not stated) | i
COc1ccc(-c2nnc(SCc3cccc(Cl)c3)o2)cc1 | 43.9%
O=C(c1ccc(C(F)(F)F)cc1)N1CCC2(CNc3ccccc3[S+](=O)([O-])N2)C1 (configuration not stated) | i
Cc1c(CCNC(=O)c2ccc(C(C)(C)C)cc2)sc2nc(-c3ccc(F)cc3)nn12 | 11.2µM*
COc1ccccc1-c1ccc(CN2CCCC(c3nc4ccc(C)cc4c(=O)[nH]3)C2)cc1 (configuration not stated) | 7.94µM*!
Cc1cc(C)n(Cc2ccc(C(=O)N3CCC(N4C[C@H](O)C[C@H]4C(=O)NC4CCCCC4)CC3)o2)n1 | 5.01µM*
CCOc1ccc(CC(=O)NC2CCCN(c3cc(-c4ccc(F)cc4)[nH]n3)C2)cc1OCC (configuration not stated) | i
COc1ccc(-n2cc(C(=O)Nc3cc(F)ccc3F)c3ccccc3c2=O)cc1 | i
CN(CC1CCOCC1)C(=O)Cc1ccc(F)cc1 | -6.3%
SMILES | Pf Dd2 inh
COc1ccc(N2CC(NC(=O)c3cc(C(C)C)n4ncnc4n3)CC2=O)cc1 (configuration not stated) | -4.1%
Cc1cn2nc(C(=O)N3CCC(NC(=O)c4ccc(Cl)cc4)CC3)cc2c(=O)[nH]1 | i
COCCOc1ccc2c(n1)CCN(C(=O)c1ccnn1C)C2 | 42.1%
Clc1ccc(CNC[C@H]2Cn3c(-c4ccccc4)cnc3CO2)cc1 | -12.1%[44.1 µM]
Cc1ccc(CC(=O)NCc2nnc3cc(-c4nc(C(C)C)no4)ccn23)cc1 | i
O=C1NC2(CCCN(C(=O)c3ccccc3)C2)Oc2ccccc21 (configuration not stated) | i
COc1cccc(COC2CN(CC(C)C)C(=O)CN(C(=O)c3snnc3C)C2)c1 (configuration not stated) | -11.2%
O=C(c1cccc(Cn2cccn2)c1)N1CC[C@H](CO)[C@H](O)C1 | 2.3%
O=S(=O)(c1ccccc1)c1nc(-c2cccs2)oc1SCc1ccc(F)cc1 | 3.1%
CC[C@@H]1[C@@H](NC(=O)Cc2csc(C(C)=O)c2)[C@@H]2CCO[C@H]12 | -1.9%
CCCCN1C(=O)[C@@H]2C[C@@H](O)CN2C2(CN(C)C2)C1=O | -15.7%[44.1 µM]
COc1ccccc1NS(=O)(=O)c1cc2c(cc1Cl)NC(=O)CO2 | 8.91µM*
CN(Cc1ccccc1)C(=O)c1cccc2c1CCN2C(=O)Nc1ccccc1 | 6.31µM*
COc1ccc(C(=O)N2CCCC(c3nc(-c4cccnc4)no3)CCNC(=O)CC2)c(OC)c1 (configuration not stated) | i
COc1ccc(CC(=O)N2CCc3nc(-c4ccc(Cl)cc4)nc(-c4ccccc4)c3C2)cc1 | i
COc1ccc(C(=O)N2CCC(c3nn(-c4ccc(Cl)cc4)c(=O)[nH]3)CC2)cc1 | -13.6%
CCc1nc2ccc(C(=O)N3CCN(c4ccc(Cl)cc4)CC3)cc2nc1CC | 21.4%
COc1ccccc1Nc1cc(C(=O)NC2CCCC2)c2ccccc2n1 | 16.7%
CC(=O)Nc1ccc(CN2C(=O)OC3(CCN(C(=O)c4ccnn4C)CC3)C2(C)c2ccccc2)cc1 (configuration not stated) | i
CCCc1noc(-c2cn(C3CCN(C(=O)c4sccc4C)CC3)nn2)n1 | i
COC(=O)c1ccc(Cn2nnc3c(=O)[nH]c(C4CCCN(S(=O)(=O)c5ccccc5)C4)nc32)cc1 (configuration not stated) | -21.6%
COc1ccc(CCNc2nc(SCc3ccc(Cl)cc3)nc3ccccc23)cc1OC | -16.7%
Cc1cc(NC(=O)c2ccc3c(c2)N(Cc2cccc(Cl)c2)C(=O)c2ccccc2S3=O)ccc1Br (configuration not stated) | 10µM*
CCCCCC(=O)N1CC[C@@H](CC(=O)NC2CC2)[C@@H](CC)C1 | i
Cc1ccc2nc(-c3cc(NC(=O)c4ccc5c(c4)OCCO5)ccc3Cl)oc2c1 | 13.0%
SMILES | Pf Dd2 inh
CCn1nc(C2CCOCC2)nc1C1(c2ccccc2)CC1 | 4.8%
CCOC(=O)N1CCc2c(sc3c2c(=O)n(-c2ccc(Cl)cc2)c(=O)n3Cc2cccc(OC)c2)C1 | -21.3%
Cc1ccsc1C(=O)N1CCC2(CC1)NC(=O)N(c1ccccc1)N2 | 43.3%
O=C(C1CCCO1)N1CCCC(c2ccccc2)(c2ccccc2)C1 (configuration not stated) | -12.1%
O=C(Nc1ccccc1)N1CCOC(CN(CC2CC2)C(=O)c2cccc(F)c2)C1 (configuration not stated) | i
CC(c1ccc(F)cc1)N1Cc2cc(NC(=O)Cc3cccs3)ccc2OCC1=O (configuration not stated) | i
CC(C)CCNC(=O)C1(CCO)CCN(c2ncccn2)C1 (configuration not stated) | 32.6%
CCN1CCC(O)(c2csc(CN(CC)CC)n2)CC1 | 4.2%[44.1 µM]
COc1cc2c(cc1CN1CCC3(CCCNC3)C1)OCCCO2 (configuration not stated) | -5.0%
COc1ccccc1C(=O)N1CCc2[nH]nc(C(=O)NCCCc3ccccc3)c2C1 | i
COc1cccc(-c2nnnn2[C@H]2CO[C@H]3[C@@H]2OC[C@@H]3NC(=S)Nc2ccc(F)cc2)c1 | i
CCn1ncc(N2CCC(NC(=O)c3ccccc3)CC2)cc1=O | 7.3%
CNC(=O)[C@@H](C1CC1)N1CCC[C@H]1C(=O)NCC(C)C | 9.4%[44.1 µM]
Cc1ccc(NC(=O)C2CCN(C(=O)c3nnn4c3COC(c3ccc(C)cc3)C4)CC2)cc1 (configuration not stated) | i
Cc1ccc(CNC(=O)Cn2c(=O)n(Cc3ccccc3)c(=O)c3sc4ccccc4c32)cc1 | 41.6%
COc1ccc(N(C)C(=O)c2cc3c(s2)-c2ccccc2OC3)cc1 | -4.4%
CCOc1ccccc1NC(=O)C1c2ccccc2C(=O)N(CCOC)C12CCCCC2 (configuration not stated) | 3.98µM*
C1CCC(c2nc(CCOCC3CCOCC3)no2)NC1 (configuration not stated) | i
O=C(Nc1ccc2c(c1)OCCO2)C1CN(S(=O)(=O)C2CC2)CC12CCCCC2 (configuration not stated) | 3.16µM*
c1ccc2c(-c3cn(CC4CNCCO4)nn3)ccnc2c1 (configuration not stated) | -20.0%
Cc1nn(Cc2ccccc2)c(C)c1[C@@H]1C=C[C@@H](NS(=O)(=O)c2cccs2)C1 | 12.6µM*
Cn1ccnc1CN1CCOC[C@H](Oc2ccccc2)C1 | -26.2%[44.1 µM]
CCOc1ccccc1NC(=O)C(=O)c1cc(C)n(-c2cccc(C)c2C)c1C | 7.08µM*
